The target in assay [1] is Protein kinase C gamma type (Homo sapiens) (UniProt P05129). The following applies: at 1 µM.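 Also: each value is an averaged percent inhibition of the enzyme.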
Assay [2] deals with T1, Protein kinase C iota type (Homo sapiens) (UniProt P41743).
T1 sequence (whole entry): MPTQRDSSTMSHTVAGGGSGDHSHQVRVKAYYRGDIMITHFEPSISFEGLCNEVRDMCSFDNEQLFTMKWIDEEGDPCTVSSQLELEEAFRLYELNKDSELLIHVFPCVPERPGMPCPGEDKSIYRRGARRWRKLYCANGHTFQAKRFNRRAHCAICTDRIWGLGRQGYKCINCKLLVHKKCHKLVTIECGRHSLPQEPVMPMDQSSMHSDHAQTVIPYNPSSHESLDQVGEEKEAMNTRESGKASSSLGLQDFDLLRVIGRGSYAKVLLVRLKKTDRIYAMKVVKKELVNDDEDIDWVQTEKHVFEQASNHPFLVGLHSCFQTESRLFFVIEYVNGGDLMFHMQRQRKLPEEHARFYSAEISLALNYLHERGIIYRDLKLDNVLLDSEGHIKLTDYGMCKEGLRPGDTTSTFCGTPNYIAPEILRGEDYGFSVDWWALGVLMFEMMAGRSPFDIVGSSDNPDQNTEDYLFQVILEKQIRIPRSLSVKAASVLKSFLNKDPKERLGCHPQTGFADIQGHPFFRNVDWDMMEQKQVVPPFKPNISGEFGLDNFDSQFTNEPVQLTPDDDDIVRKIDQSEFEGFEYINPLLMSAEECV
As to conditions: at 0.1 µM.

The target of assay [3] is T1, Protein kinase C iota type (Homo sapiens). As to conditions: at 1 µM.
Assay [4] has as its target Protein kinase C theta type (Homo sapiens) (UniProt Q04759). As to conditions: at 0.1 µM.
Assay [5] has the same target. As to conditions: at 1 µM.
The target in assay [6] is Protein kinase C beta type (Homo sapiens) (UniProt P05771). As to conditions: at 0.1 µM.
Protein kinase C beta type (Homo sapiens), sequence (P05771 2-671 limits assumed): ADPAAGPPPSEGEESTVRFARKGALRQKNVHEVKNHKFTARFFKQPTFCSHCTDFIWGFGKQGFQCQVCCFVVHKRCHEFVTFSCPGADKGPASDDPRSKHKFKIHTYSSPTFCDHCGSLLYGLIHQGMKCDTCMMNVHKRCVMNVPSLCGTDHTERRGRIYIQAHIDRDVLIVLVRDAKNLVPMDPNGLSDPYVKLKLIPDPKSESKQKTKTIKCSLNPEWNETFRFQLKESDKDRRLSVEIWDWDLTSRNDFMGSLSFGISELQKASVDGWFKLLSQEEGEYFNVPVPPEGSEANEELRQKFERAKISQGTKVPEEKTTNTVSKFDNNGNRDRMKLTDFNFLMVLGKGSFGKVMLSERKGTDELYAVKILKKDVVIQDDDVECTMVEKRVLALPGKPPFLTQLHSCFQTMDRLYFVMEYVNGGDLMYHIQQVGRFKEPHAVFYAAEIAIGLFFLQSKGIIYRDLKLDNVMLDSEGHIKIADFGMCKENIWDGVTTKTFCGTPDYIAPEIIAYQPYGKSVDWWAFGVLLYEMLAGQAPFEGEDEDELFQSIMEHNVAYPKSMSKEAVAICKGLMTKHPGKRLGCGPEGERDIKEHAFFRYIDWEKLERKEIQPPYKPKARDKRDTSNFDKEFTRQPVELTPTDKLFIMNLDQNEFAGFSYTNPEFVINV
The target is the same in assay [7]. As to conditions: at 1 µM.
Assay [8] has as its target T2, Serine/threonine-protein kinase D1 (Homo sapiens) (UniProt Q15139).
T2 sequence (whole entry): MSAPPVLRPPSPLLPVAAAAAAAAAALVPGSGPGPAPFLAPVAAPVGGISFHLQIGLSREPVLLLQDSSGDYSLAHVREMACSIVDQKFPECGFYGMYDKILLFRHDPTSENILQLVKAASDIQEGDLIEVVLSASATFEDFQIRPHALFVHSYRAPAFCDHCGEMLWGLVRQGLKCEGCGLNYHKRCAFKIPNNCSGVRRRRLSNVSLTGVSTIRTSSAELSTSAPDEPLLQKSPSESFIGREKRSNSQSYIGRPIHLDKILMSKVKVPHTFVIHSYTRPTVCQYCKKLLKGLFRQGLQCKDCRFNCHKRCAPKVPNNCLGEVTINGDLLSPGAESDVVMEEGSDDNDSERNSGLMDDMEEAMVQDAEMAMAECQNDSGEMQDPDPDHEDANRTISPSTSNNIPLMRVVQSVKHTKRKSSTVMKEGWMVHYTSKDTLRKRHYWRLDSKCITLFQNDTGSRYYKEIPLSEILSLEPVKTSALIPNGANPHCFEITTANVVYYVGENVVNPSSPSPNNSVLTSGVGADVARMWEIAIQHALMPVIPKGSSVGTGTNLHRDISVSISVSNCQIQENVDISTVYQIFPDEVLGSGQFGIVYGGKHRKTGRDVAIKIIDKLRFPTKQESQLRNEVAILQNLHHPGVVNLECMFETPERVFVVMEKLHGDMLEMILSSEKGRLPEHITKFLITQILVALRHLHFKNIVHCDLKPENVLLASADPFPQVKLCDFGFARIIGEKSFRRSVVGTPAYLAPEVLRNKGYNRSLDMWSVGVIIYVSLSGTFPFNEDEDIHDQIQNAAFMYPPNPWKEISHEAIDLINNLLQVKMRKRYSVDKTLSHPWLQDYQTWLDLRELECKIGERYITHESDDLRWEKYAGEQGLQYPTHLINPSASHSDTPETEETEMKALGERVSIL
As to conditions: at 0.1 µM.

In assay [9] the target is T2, Serine/threonine-protein kinase D1 (Homo sapiens). As to conditions: at 1 µM.
Assay [10] deals with T3, Serine/threonine-protein kinase D2 (Homo sapiens) (UniProt Q9BZL6).
T3 sequence (whole entry): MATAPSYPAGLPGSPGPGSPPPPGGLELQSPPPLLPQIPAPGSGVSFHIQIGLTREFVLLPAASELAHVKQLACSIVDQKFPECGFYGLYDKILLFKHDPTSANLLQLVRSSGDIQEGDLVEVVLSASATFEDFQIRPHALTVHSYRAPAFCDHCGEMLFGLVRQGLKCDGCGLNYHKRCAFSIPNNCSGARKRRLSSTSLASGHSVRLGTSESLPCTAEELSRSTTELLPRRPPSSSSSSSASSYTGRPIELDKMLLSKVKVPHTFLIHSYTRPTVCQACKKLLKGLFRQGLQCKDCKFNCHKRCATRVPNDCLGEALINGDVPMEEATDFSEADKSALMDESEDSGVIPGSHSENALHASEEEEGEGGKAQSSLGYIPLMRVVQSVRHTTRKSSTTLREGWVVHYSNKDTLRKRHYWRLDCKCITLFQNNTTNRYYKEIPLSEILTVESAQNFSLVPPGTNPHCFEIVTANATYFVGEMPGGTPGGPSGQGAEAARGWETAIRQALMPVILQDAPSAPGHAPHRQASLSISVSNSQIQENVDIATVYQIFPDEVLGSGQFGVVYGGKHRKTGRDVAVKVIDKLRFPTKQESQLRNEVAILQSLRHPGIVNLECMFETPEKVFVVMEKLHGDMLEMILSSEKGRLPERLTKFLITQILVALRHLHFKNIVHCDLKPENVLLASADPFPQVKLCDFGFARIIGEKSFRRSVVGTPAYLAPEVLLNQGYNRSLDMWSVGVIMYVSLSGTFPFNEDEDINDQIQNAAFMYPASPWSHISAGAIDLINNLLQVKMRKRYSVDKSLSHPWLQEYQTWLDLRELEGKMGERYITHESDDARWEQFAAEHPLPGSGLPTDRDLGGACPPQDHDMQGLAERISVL
As to conditions: at 0.1 µM.

Assay [11] addresses T3, Serine/threonine-protein kinase D2 (Homo sapiens). The following applies: at 1 µM.
The target in assay [12] is T4, Serine/threonine-protein kinase D3 (Homo sapiens) (UniProt O94806).
T4 sequence (whole entry): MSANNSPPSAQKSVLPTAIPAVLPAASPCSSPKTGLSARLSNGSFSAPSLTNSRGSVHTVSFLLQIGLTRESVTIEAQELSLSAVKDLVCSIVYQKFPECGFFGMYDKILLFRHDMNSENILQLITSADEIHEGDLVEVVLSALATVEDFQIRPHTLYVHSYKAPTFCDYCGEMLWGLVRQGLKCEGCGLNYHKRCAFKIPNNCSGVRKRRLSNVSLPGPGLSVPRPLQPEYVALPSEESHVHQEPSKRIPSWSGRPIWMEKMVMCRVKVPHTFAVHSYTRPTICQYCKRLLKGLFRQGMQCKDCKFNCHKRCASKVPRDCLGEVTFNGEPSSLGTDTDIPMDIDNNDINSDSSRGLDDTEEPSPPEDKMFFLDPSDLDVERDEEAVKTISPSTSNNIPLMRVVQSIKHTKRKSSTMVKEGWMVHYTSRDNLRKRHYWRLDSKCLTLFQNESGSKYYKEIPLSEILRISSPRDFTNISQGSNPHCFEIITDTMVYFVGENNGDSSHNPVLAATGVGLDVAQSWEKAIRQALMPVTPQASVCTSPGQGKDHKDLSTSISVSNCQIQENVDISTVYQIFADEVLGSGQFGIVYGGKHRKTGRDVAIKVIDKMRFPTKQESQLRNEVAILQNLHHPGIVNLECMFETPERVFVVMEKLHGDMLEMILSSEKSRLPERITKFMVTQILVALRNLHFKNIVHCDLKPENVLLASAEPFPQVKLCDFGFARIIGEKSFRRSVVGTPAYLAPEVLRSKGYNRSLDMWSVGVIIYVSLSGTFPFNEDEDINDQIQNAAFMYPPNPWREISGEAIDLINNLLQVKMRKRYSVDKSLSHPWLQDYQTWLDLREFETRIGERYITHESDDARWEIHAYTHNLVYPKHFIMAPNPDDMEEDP
The following applies: at 0.1 µM.

Assay [13] addresses T4, Serine/threonine-protein kinase D3 (Homo sapiens). The following applies: at 1 µM.
Assay [14] addresses T5, cGMP-dependent protein kinase 1 (Homo sapiens) (UniProt Q13976).
T5 sequence (whole entry): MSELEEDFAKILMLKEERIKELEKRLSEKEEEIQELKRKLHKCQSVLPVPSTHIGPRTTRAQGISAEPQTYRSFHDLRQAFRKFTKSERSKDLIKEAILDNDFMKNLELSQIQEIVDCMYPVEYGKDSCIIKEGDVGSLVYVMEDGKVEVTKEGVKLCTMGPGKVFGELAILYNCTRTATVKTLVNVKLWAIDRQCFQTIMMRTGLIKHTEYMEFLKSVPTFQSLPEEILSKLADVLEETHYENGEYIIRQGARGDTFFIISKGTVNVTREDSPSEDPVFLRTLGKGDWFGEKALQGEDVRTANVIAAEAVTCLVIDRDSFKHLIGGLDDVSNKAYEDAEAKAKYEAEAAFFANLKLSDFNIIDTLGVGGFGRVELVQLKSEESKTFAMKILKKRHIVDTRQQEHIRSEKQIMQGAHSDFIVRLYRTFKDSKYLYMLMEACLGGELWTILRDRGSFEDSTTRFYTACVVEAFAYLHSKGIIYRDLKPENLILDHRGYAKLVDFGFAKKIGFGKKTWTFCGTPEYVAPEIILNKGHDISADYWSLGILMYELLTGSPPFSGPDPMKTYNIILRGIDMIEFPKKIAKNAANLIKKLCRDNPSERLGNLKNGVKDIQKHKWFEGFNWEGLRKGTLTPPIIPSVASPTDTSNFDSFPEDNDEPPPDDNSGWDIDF
The following applies: at 0.1 µM.

Assay [15] concerns the target T5, cGMP-dependent protein kinase 1 (Homo sapiens). The following applies: at 1 µM.
For assay [16], the target named is T6, cGMP-dependent protein kinase 2 (Homo sapiens) (UniProt Q13237).
T6 sequence (whole entry): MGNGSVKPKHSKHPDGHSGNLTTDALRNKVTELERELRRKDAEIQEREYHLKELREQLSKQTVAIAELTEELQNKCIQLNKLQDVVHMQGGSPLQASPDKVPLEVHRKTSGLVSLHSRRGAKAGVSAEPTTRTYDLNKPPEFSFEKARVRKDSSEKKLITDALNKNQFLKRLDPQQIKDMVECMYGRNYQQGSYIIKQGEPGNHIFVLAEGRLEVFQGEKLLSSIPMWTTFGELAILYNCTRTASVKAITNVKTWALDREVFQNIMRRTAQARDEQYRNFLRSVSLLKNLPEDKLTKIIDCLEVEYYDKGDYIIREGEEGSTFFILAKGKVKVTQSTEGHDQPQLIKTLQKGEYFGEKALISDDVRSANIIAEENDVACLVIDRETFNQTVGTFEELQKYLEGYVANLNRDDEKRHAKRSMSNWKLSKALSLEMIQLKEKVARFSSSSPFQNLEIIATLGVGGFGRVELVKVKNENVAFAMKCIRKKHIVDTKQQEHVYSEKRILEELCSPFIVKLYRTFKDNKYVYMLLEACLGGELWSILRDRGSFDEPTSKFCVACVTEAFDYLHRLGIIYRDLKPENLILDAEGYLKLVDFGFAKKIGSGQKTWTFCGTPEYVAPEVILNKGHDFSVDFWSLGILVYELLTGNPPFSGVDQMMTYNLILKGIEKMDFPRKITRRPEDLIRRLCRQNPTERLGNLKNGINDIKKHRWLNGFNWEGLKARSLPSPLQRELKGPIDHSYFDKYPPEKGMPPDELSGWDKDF
As to conditions: at 0.1 µM.

In assay [17] the target is T6, cGMP-dependent protein kinase 2 (Homo sapiens). As to conditions: at 1 µM.
The target in assay [18] is T7, cAMP-dependent protein kinase catalytic subunit PRKX (Homo sapiens) (UniProt P51817).
T7 sequence (whole entry): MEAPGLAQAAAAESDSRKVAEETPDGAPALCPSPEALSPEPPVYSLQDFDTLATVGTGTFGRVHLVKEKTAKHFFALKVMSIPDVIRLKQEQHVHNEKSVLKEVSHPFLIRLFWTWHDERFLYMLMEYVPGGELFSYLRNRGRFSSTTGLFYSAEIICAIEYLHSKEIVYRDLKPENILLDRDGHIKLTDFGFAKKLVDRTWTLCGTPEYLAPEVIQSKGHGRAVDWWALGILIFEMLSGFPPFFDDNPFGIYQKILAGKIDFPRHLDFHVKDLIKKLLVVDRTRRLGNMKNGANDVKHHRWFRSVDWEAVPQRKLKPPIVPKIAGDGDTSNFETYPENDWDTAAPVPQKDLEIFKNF
The following applies: at 0.1 µM.

For assay [19], the target named is T7, cAMP-dependent protein kinase catalytic subunit PRKX (Homo sapiens). As to conditions: at 1 µM.
The target in assay [20] is Rho-associated protein kinase 1 (Homo sapiens) (UniProt Q13464). As to conditions: at 0.1 µM.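 Also: values are mean percent inhibition of ROCK1.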
Rho-associated protein kinase 1 (Homo sapiens), sequence (Q13464 2-1354 limits assumed): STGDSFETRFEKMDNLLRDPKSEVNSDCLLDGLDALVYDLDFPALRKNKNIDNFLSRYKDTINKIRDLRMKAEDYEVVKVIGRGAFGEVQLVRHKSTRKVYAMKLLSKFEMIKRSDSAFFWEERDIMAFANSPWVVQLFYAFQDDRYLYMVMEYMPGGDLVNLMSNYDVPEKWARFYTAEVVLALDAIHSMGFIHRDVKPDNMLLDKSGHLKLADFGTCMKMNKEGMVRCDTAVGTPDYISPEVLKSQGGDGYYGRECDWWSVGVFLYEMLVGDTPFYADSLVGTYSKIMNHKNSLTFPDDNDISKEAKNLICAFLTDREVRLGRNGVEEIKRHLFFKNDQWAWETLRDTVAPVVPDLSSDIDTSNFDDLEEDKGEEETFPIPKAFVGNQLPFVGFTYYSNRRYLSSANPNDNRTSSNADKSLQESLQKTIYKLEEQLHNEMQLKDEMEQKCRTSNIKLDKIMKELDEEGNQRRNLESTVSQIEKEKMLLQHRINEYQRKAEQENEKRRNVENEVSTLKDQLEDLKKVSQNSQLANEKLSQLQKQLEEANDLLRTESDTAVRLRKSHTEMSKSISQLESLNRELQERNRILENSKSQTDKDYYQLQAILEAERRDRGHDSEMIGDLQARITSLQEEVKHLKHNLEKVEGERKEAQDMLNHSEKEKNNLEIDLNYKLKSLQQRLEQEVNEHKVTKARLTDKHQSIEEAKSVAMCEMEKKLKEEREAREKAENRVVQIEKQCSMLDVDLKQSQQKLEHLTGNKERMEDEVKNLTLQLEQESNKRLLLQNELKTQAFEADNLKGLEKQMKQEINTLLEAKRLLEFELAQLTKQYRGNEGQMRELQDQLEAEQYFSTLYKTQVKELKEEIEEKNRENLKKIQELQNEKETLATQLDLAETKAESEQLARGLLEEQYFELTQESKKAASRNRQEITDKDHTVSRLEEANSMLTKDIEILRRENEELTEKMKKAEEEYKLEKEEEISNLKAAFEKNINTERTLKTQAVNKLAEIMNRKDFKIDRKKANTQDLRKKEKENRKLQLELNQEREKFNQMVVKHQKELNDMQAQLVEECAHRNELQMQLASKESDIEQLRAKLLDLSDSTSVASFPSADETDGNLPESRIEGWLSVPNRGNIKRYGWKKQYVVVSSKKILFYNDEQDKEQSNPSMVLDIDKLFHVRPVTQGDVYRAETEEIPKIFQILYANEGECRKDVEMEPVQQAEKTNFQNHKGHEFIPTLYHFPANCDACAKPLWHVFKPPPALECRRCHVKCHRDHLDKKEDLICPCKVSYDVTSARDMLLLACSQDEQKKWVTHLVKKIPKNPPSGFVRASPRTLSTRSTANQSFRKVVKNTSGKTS

Protein kinase C theta type (Homo sapiens), sequence (Q04759 whole entry, looked up): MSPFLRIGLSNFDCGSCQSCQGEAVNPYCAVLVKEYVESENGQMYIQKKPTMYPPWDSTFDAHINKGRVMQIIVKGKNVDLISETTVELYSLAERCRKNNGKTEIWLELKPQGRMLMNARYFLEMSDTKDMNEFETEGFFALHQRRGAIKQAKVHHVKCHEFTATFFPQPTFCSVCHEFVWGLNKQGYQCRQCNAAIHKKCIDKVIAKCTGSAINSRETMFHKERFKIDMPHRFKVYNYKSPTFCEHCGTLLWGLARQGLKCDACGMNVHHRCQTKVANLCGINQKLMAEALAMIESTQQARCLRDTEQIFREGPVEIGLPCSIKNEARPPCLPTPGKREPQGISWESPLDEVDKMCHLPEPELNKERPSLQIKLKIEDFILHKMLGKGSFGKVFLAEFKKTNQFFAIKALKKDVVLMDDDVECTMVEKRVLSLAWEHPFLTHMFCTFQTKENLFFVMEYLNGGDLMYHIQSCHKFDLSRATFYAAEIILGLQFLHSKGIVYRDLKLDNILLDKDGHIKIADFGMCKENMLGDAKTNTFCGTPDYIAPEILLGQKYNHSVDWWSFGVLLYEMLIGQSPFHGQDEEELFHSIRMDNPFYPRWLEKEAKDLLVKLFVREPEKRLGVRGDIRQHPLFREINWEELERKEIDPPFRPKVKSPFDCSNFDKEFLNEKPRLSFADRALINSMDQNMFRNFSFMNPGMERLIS

For the compound `NC(=O)c1ccc(Oc2nccc(-c3c(-c4ccc(F)cc4)ncn3C3CCNCC3)n2)cc1`, the inhibition in [1] worked out at 2.68%; in assay [2], 2.53%; in assay [3], 1.91%; in [4], 3.83%; in assay [5] it was 3.82%; in assay [6], 1.9%. Further, the inhibition is 5.22% in [7]; 4.57% in assay [8]; 6.71% in assay [9]; 4.04% in [10]; 3.14% in assay [11]; 4.58% in [12]. In addition, the inhibition in assay [13] came out at 5.2%; in assay [14], 4.67%; in [15], 6.78%; in assay [16], 5.65%; in [17] it was 6.43%; in [18], 3.5%. The inhibition was 3.99% in assay [19] and 2.81% in assay [20].

Regarding `C[C@@H](Oc1cc(-n2cnc3ccc(OC4CCN(C)CC4)cc32)sc1C(N)=O)c1ccccc1Cl`, the inhibition in assay [1] is 4.97%; in [2], 1.12%; in assay [3], 2.89%; in assay [4] it was 3.08%; in assay [5], 9.67%; in assay [6], 1.56%. Also, the inhibition in assay [7] is 8.48%; in assay [8] it was 0.52%; in [9], 3.79%; in assay [10], 0.7%; in assay [11] it was 1.06%; in [12], 0.8%. The inhibition in assay [13] stood at 3.55%; in assay [14], 3.98%; in [15], 4.08%; in assay [16], 1.43%; in assay [17], 4.43%; in assay [18] it was 2.2%. Also, the inhibition was -1.84% in [19] and 1.76% in assay [20].

As usually defined, the inhibition is the change of the read-out against control, counted positive when it falls.
